Hits are enriched below; roughly 31% of the tested compounds scored in any of these assays.
CYP2C9 inh – blocks human cytochrome P450 2C9 | AID 777 | CYP2C9 Supersomes, luciferin-H conversion, luminescence | inhibition, % at 5 µM | P11712 | actives 20% (n = 96,000);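 active = blocking of liver enzyme CYP2C9 beyond about 50% at 5 µM, limit read from the data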
PLAP act – human PLAP activation. P05187. purified PLAP enzyme, luminescent substrate read-out; hits give high values. activation fold at 20 µM. actives 1.2% (n = 96,000). AID 696; in the data active = activation fold above about 2
Target sequence (P05187 whole entry, looked up): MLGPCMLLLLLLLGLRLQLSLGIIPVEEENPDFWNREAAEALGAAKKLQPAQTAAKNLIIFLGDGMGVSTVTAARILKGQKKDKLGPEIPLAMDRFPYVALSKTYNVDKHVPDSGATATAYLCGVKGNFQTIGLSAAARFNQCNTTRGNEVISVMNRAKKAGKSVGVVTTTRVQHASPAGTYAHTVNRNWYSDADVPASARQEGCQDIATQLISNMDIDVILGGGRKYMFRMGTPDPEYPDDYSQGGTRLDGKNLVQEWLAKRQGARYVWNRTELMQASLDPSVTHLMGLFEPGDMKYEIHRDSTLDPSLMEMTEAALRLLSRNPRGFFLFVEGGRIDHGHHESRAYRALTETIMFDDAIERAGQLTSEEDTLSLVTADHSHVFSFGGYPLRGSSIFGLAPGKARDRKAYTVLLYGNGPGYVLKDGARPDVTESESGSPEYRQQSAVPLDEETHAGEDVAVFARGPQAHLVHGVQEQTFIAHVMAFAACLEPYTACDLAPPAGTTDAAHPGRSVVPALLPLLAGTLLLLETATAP
CYP2C9 activ – increases human cytochrome P450 2C9 activity; actives 1.4% (n = 96,000); recombinant CYP2C9, luciferin-H conversion, luminescence; hits give high values; factor 1 = untreated enzyme, 0 = blocked; activation factor at 5 µM; P11712;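 active = activation factor of 2 or more for CYP2C9 at a 5 µM dose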;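 note: 0 = sulfaphenazole-blocked wells and 1 = vehicle-only wells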
CYP2C19 activ – increases human CYP2C19 enzyme activity. activation factor at 5 µM. AID 1025. P33261. recombinant CYP2C19, luciferin-H EGE luminescence; hits give high values; 0 = fully inhibited enzyme, 1 = untreated enzyme. 96,000 tested, under 10 active;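 active = activation factor of at least 2 at 5 µM in the primary screen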;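 note: 0 = wells with 2.5 mM tranylcypromine and 1 = vehicle-only wells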
CYP2C19 inhib – inhibitors of human CYP2C19 | P33261 | CYP2C19 Supersomes, luciferin-H EGE luminescence, 30 min | inhibition, % at 5 µM | actives 21% (n = 96,000) | AID 778;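 active = CYP2C19 inhibition above a set limit at 5 µM in the primary screen, cut at about 50% in these data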;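 note: plate controls were negative control wells for no effect and 2.5 mM tranylcypromine positive control for full effect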
Active calls of the source: *.

SMILES	CYP2C9 inh	PLAP act	CYP2C9 activ	CYP2C19 activ	CYP2C19 inhib
CCOC(=O)C1CCN(C(=O)c2ccc(Br)o2)CC1	69.5*	1.3	0.3	0.2	81.8*
O=C(CN1C(=O)C2C3C=CC(C3)C2C1=O)NCCC1=CCCCC1 (stereo not drawn)	14.9	1.1	0.9	0.5	51.3*
COc1ccc(-n2nc(C(=O)O)c3ccccc3c2=O)cc1	-22.7	0.9	1.2	1.1	-9.7
COC(=O)C1=C(C(=O)OC)SC2(S1)C(C(=O)OC)=C(C(=O)OC)SC1=C2c2cc(C)ccc2NC1(C)C	86.9*	1.7	0.1	0.2	82.4*
Cc1noc(C)c1S(=O)(=O)N1CCCC(C(=O)Nc2cccnc2)C1 (stereo not drawn)	1.8	1	1	1	3.5
CC1(C)CC(=O)C2=C(C1)N(c1ccccc1C#N)C(N)=C(C#N)C2c1cccs1 (stereo not drawn)	71.3*	1.4	0.3	0.7	25.3
Cc1cc2c3c(c1C)C1(C(=O)N3C(C)(C)CC2C)C(C#N)=C(N)OC2=C1C(=O)CC(C)(C)C2 (stereo not drawn)	34.1	1.4	0.7	0.8	23.5
CCCN(CCC)CCCNC(=O)C1c2cc(OC)c(OC)cc2C(=O)N(C)C1c1cccs1 (stereo not drawn)	-4.7	2*	1	1	0.4
CCCCOC(=O)CSC1=C(C#N)C(c2ccccc2OCC)C(C#N)C(=O)N1 (stereo not drawn)	78.8*	1.1	0.2	0.5	49.5
CSCCC(NS(=O)(=O)c1ccc(Cl)cc1)C(=O)OCC(=O)NC12CC3CC(CC(C3)C1)C2 (stereo not drawn)	60.6*	1.5	0.4	0.8	24.6
CC1CCCC(NC(=S)Nc2ccc(SC(F)F)cc2)C1C (stereo not drawn)	-5.8	0.9	1.1	0.3	68.4*
COc1ccc(N(CC(=O)NCc2ccco2)S(C)(=O)=O)cc1	18.8	1.1	0.8	0.5	46.3
CC(C)(C)N1C(=O)Cc2c1nc(N)c1c(N)nc(N3CCCCC3CO)c(C#N)c21 (stereo not drawn)	75.1*	1.3	0.2	0.7	27.7
O=C(COC(=O)c1ccccc1Oc1ccccc1)NCc1ccco1	56.3*	1.2	0.4	0.7	31.7
CCN1CCN(C(c2ccccc2F)c2nnnn2Cc2ccc3c(c2)OCO3)CC1 (stereo not drawn)	11.4	1.6	0.9	0.7	30.2
CCCn1nc2cc(C(=O)NCc3ccc(OC(F)(F)F)cc3)ccc2c1OCC	62.8*	1.5	0.4	0.6	44.8
COc1ccc(NC(=O)CN2CCCCC2)cc1	23.7	1	0.8	0.2	76.6*
CCOC(=O)N1CCN(Cc2cc(=O)oc3ccc4ccccc4c23)CC1	10.4	1.1	0.9	0.7	33.0
Cc1cc(NC(=O)c2cc3ccccc3oc2=O)no1	9.8	1	0.9	0.9	14.5
CC(C)(C)c1cc(C(=O)N2CCN(c3ncccn3)CC2)ccn1	9.8	1	0.9	0.9	11.3
CCOC(=O)C1CCN(C(=O)CSCCSCC(=O)N2CCC(C(=O)OCC)CC2)CC1	7.0	1.6	0.9	0.3	73.1*
CCOC(=O)c1cccc(NC(=O)CN(c2ccc(OC)cc2)S(=O)(=O)c2c(C)noc2C)c1	94.5*	1.5	0.1	0.2	77.2*
Cc1cccc(Oc2ncnc3onc(C)c23)c1	-8.5	0.9	1.1	0.8	22.6
Cc1cc(C)n(Cc2ccc(C(=O)NCCC3=CCCCC3)o2)n1	18.1	1.2	0.8	0.6	41.4
COc1ccc(Br)cc1/C=N/NC(=O)c1nc(-c2ccccc2)n2c1CCCCC2	45.3	1.9	0.5	0.4	59.8*
SMILES	CYP2C9 inh	PLAP act	CYP2C9 activ	CYP2C19 activ	CYP2C19 inhib
Cc1cc(NC(=O)CS(=O)(=O)c2cn(Cc3ccc(F)cc3)c3ccccc23)no1	47.6	0.8	0.5	0.8	18.1
Cc1ccccc1NC(=S)NC1CC2CCC(C1)N2Cc1ccco1 (stereo not drawn)	-6.0	1.1	1.1	1.1	-8.1
CCCc1nc2oc3c(N4CCNCC4)ncnc3c2c2c1CCCC2	9.4	1.3	0.9	0.9	9.2
Cc1ccccc1-c1nc(CN2CCC(C(=O)NCc3cccs3)CC2)c(C)o1	42.0	2.6*	0.6	0.7	30.7
Cc1ccc(S(=O)(=O)Oc2cccc(N3C(=O)C4CC=CCC4C3=O)c2)cc1 (stereo not drawn)	-38.2	1	1.4	0.8	16.5
O=C(CSc1nccn1-c1ccccc1)c1ccc(Br)cc1	17.4	0.9	0.8	0.4	60.8*
O=C(O)CCc1ccc(-c2ccccc2)n1CC(=O)O	16.7	0.9	0.8	0.9	11.8
NC(=O)CSc1nnc(-c2cc3ccccc3o2)n1Cc1ccccc1	10.6	0.8	0.9	1	2.3
Cc1ccc(C2Nc3ccccc3C(=O)N2Cc2ccco2)cc1 (stereo not drawn)	86.2*	1	0.1	0.6	36.8
CCCn1c(SCc2ccc(Cl)cc2)nc2c1c(=O)[nH]c(=O)n2C	47.1	1.1	0.5	0.3	67.4*
O=C(CSc1nc(-c2ccco2)cc(C(F)(F)F)n1)Nc1ccc2c(c1)CCC2	35.8	1.1	0.6	0.9	11.6
CCOC(=O)C1=C(NC#N)OC(C)=C(C)C1c1ccc(O)cc1 (stereo not drawn)	69.8*	1.2	0.3	0	95.5*
Cn1c2c(c(=O)n(C)c1=O)C(c1ccc(Br)cc1)Nc1ccccc1O2 (stereo not drawn)	65.2*	1.2	0.3	0.4	55.5*
C/C(=N\OCC(=O)N/N=C/c1ccccc1)c1cccs1	40.6	0.7	0.6	0.2	82.1*
COc1ccc(Cc2nc(-c3ccc(-n4cccc4)cc3)no2)cc1OC	14.4	1.2	0.9	1.1	-9.2
COc1cccc(N(CC(=O)NCCSc2ccc(Cl)cc2)S(C)(=O)=O)c1	16.3	1.1	0.8	0.9	13.5
COC(=O)c1ccccc1NC(=O)Cn1c(=O)oc2ccc(Cl)cc21	41.4	1	0.6	0.3	74.2*
O=[N+]([O-])c1cc2c(c(CSc3nnc(Nc4ccccc4)s3)c1)OCOC2	9.4	1.1	0.9	1	1.1
COc1ccc(-c2nn(C)c3sc(C(=O)N4CCOCC4)cc23)cc1OC	8.5	1	0.9	0.8	17.6
CC(C)CCNC(=O)CCCOc1ccccc1	-12.1	0.9	1.1	0.5	54.3*
O=C(NCCCN1CCCC1=O)c1ccc(Cl)c(NS(=O)(=O)c2ccc(F)cc2)c1	21.5	1.4	0.8	1.1	-7.0
COCCNC(=O)C1CC(c2ccc(F)cc2)=NO1 (stereo not drawn)	-3.1	1	1	0.9	7.0
CC(C)OC(=O)c1c(-c2ccc(C(C)C)cc2)csc1NC(=O)C1CCCO1 (stereo not drawn)	22.6	0.9	0.8	1	-3.9
CCCCCOC(=O)c1ccc(OC(=O)c2cncc(Br)c2)cc1	31.5	0.9	0.7	0.9	5.8
CCOC(=O)c1c(SC)nc(SC)c2c1CCC2	-13.1	0.7	1.1	0.7	30.1
CCOC(=O)c1ccc(N2C(=O)C3ON(c4ccccc4)C(c4ccco4)C3C2=O)cc1 (stereo not drawn)	26.3	1.5	0.7	1	0.2
CSc1cccc(NC(=O)C(C)Sc2ccc(C)cc2)c1 (stereo not drawn)	67.2*	0.7	0.3	0.3	70.3*
Cc1ccc2nc(CSc3nc(C)ccc3C#N)[nH]c2c1	49.8	2.2*	0.5	0.4	58.1*
CN1c2ccccc2Oc2c(c(=O)n(C)c(=O)n2C)C1c1cccc([N+](=O)[O-])c1 (stereo not drawn)	53.8*	1	0.5	0.8	23.0
COc1ccc(C(=O)N2CCOCC2)cc1Br	-130.9	0.9	2.3*	0.9	8.4
